Compounds without any hit were thinned out: in the full panel of roughly 79,000, 15% have a hit. A number with no mark means an inactive call. The source made the active and inactive calls. Cut-off read from the data, not from the text of the source: active = growth inhibition above about 70%; inactive = the rest.
Assay: NCI Yeast Anticancer Drug Screen. Data for the mlh1 rad18 strain (AID 175)
Conditions: S. cerevisiae mlh1 rad18 strain growth inhibition; at 50.0 µM; hits give high values
Description: Growth inhibition of yeast strains with defined genetic alterations is measured as a screen for potential anti-cancer activity. Selected strains with alterations in DNA damage repair or cell cycle control were exposed to compounds and growth inhibition was measured relative to vehicle treated controls. The strain used in this assay is mlh1 rad18

Row | Compound | growth inhibition
1 | CNC(=S)NNc1ncnc2c1ncn2-c1ccc(C)cc1 | 4.25%
2 | CCN(CC)CCN(C(=O)c1ccc(F)cc1)c1ccccc1N | -23.6%
3 | O=C(Cc1ccccc1)NC(CSSCC(NC(=O)Cc1ccccc1)C(=O)O)C(=O)O (stereo not given) | 11.1%
4 | O=c1c2ccccc2n2n1Cc1ccccc1C2 | 59.4%
5 | COc1ccc([N+](=O)[O-])cc1NC(=O)c1ccc(Cl)cc1 | 34.8%
6 | COC(=O)c1cc2cccn2cn1 | -8.85%
7 | Cc1cc(C)c(C(=O)CSC(=N)N)c(C)c1 | 2.4%
8 | CCCC(C(=O)O)(c1ccccc1)c1ccccc1 | 1.8%
9 | COc1ccc(N=C2[Se]C(=NC(=O)c3ccccc3)N(c3ccc(OC)cc3)C2=Nc2ccc(OC)cc2)cc1 | -7.95%
10 | C=C(Cl)C(=O)O | -7.55%
11 | O=[N+]([O-])c1ccc(-c2nnn(Cc3ccco3)c2N2CCCCC2)cc1 | 81.3% (active)
12 | CCC(O)C(CC)CC (stereo not given) | 14.9%
13 | CN(C)CCSS(=O)(=O)O | -14.2%
14 | COC(=O)c1c2c(cc3c1CCC3)CCC2 | -20.2%
15 | C[N+](C)(N)c1nc(N)c(C#N)c(C#N)c1C#N | 13.8%
16 | Nc1c(S(N)(=O)=O)cc(S(N)(=O)=O)cc1S(N)(=O)=O | -16%
17 | Cc1nc(N)nc(N)c1N1CCN(c2ccc(C(=O)NC(C(=O)O)C(=O)O)cc2)CC1 | -37.8%
18 | N#CSCCOCCOC(=O)NC1CCCCC1 | 14.6%
19 | Cc1ccc(NC(=O)C2C(=O)N(c3ccc(C)c(C)c3)C(=O)C2N=N)cc1C (stereo not given) | 44.9%
20 | CN(C)c1ncnc2c1cnn2-c1ccc(Cl)cc1 | -8.45%

Row | Compound | growth inhibition
21 | O.[Cl][Co]([Cl])[Cl].c1c[nH]cn1.c1c[nH]cn1 | -2.7%
22 | O=C1c2ccccc2C(=O)N1CNc1cccc(NCN2C(=O)c3ccccc3C2=O)n1 | -34.8%
23 | Cc1cc(C)c(Cc2c(C)cc(C)cc2C)c(C)c1 | 13.9%
24 | COc1cc(C2c3cc4c(cc3OC(NNC(N)=O)C2C)OCO4)cc(OC)c1OC (stereo not given) | 10.4%
25 | COC(=O)c1cc([O-])c2sc(C)c(C)[n+]2n1 | 2.55%
26 | Nc1c2ccccc2nc2nccnc12 | 30.4%
27 | NC1C([O-])OC(CO)C(O)C1O.O=C1OC(C(O)CO)C([O-])=C1[OH2+].[Cu+2] (stereo not given) | -12.8%
28 | CCCCC[N+]1([O-])CCOCC1 | 1.05%
29 | CCCCCCCCCCCCCC(=O)Oc1ccc([N+](=O)[O-])cc1 | 14.4%
30 | C#CCI | 17.5%
31 | CCCCCCCCCCCCCCCCSC(=N)N | 38%
32 | Cc1cccc(NC(=O)Oc2cc(C)c(Cl)cc2C(C)C)c1 | 98% (active)
33 | Cc1ccc(N=C2C(=Nc3ccc(C)cc3)N(c3ccc(C)cc3)C(=S)N2C(=O)c2ccccc2)cc1 | -13.1%
34 | CCOC(C#CC(=O)C(C)C)OCC | 19.4%
35 | CC1(c2ccc3cccc(F)c3c2)OC(=O)c2ccccc21 (stereo not given) | -12.7%
36 | CC(O)C1C(C(=O)O)C2C(C)OC(=O)C12 (stereo not given) | 15.5%
37 | Cc1ccccc1C(=O)N(C(C)C)C(C)C | 1%
38 | O=Cc1cccc2c([N+](=O)[O-])cccc12 | 49.5%
39 | COc1ccc2c(c1)-c1c3c(cc4ccnc(c14)C2=O)OCO3 | 91.8% (active)
40 | CC(=O)NNc1nc(C)c(C(=O)NNC(=O)C(=O)Nc2c(Cl)cc([N+](=O)[O-])cc2Cl)s1 | 18.9%
